Laboratory results reported in PubChem BioAssay (NCI).
Compounds without any hit were thinned out: in the full panel of roughly 83,000, 20% have a hit.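 How to read the values: 0–100, growth inhibition (40 = 60% inhibited); 0, no net growth; -100 to 0, cell death (-40 = 40% of starting cells died; -100 = all dead).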 The source made the active and inactive calls. Rule for the calls: active = growth percent below 10; inactive = the rest.

Tests used:
Test in all cases: NCI-60 one-dose screen, 48 h (100 = growth as untreated, 0 = no growth, -100 = all killed)
Settings in all cases: 10 µM unless noted
[1] = tested on: NCI-H23 lung
[2] = tested on: NCI-H226 lung
[3] = tested on: NCI-H322M lung
[4] = tested on: HOP-62 NSCLC
[5] = tested on: NCI-H460 lung
[6] = tested on: HOP-92 NSCLC
[7] = tested on: NCI-H522 lung
[8] = tested on: A549/ATCC NSCLC
[9] = tested on: 786-0 renal
[10] = tested on: COLO 205 colon

Measured: growth

COc1ccc(/C=C\c2cc(OC)c(OC)c(OC)c2)c(NS(=O)(=O)c2ccc(C)cc2)c1O
active: [5] 6.42% | [7] -17.3% | [10] -15.5%
inactive: [1] 23.2% | [2] 33.9% | [3] 43.6% | [4] 80.7% | [6] 44.4% | [8] 26.6% | [9] 18.8%

O=C(O)CNC(=O)C(Cl)(Cl)Cl
inactive: [1] 106% | [2] 94.1% | [3] 97.7% | [4] 107% | [5] 96.2% | [6] 87.2% | [7] 85.1% | [8] 98.2% | [9] 98.8% | [10] 106%

CCCCOc1ccc(C(N)Cc2ccccc2)cc1 (stereo not given)
inactive: [1] 104% | [2] 112% | [3] 92.4% | [4] 107% | [5] 95.5% | [6] 41% | [7] 93% | [8] 90% | [9] 75.3%
active: [10] -43.2%

COc1ccc2nc(NC(=O)COc3cc(/C=C\c4cc(OC)c(OC)c(OC)c4)ccc3OC)sc2c1
active: [5] 4.25% | [7] -19.7%
inactive: [1] 32.1% | [2] 40.1% | [3] 25.3% | [4] 45% | [6] 50.9% | [8] 25.7% | [9] 61% | [10] 26%

Clc1ccc(CO/N=C(\Cn2ccnc2)c2ccc(Cl)cc2Cl)c(Cl)c1
inactive: [3] 21.6% | [4] 107% | [10] 105%
active: [1] -16.5% | [2] -8.01% | [5] -32.5% | [6] -31.9% | [7] -45.2% | [8] 7.85% | [9] -45.3%

COC(=O)N[C@H]1CCc2c(Br)c(OC)c(OC)c(OC)c2-c2ccc(SC)c(=O)cc21
inactive: [1] 31.3% | [2] 12.5% | [3] 28% | [4] 29.7% | [8] 18.3% | [9] 10.9%
active: [5] -14.1% | [6] -0.443% | [7] 8.44% | [10] -52.5%

CN(C)C(=O)Oc1ccccc1
inactive: [1] 104% | [2] 105% | [3] 109% | [4] 96.3% | [5] 97.5% | [6] 101% | [7] 112% | [8] 103% | [9] 107% | [10] 112%

CCCCCSC1C2C(=O)C(Br)=CC13CCNc1c(O)c4c5c(c13)=[N+]2CCC=5C=N4 (stereo not given)
active: [1] -17.1% | [2] -5.15% | [3] 2.94% | [4] -73.2% | [5] -33.7% | [6] -56.1% | [7] -64.4% | [8] -52.1% | [9] -50.3% | [10] -76.5%

CC(=O)O[C@H](C[C@H](C(C)C)N(C)C(=O)[C@@H](NC(=O)[C@H]1CCCCN1C)C(C)C)c1nc(C(=O)N[C@@H](Cc2ccccc2)C[C@H](C)C(=O)O)c(C(C)C)s1
active: [5] 6.51% | [7] -21.1% | [8] 8.67% | [10] -60%
inactive: [1] 22.9% | [2] 58.9% | [3] 35.8% | [4] 20% | [6] 51.5% | [9] 16%

CCCCN1CCCC[C@@H]1C(=O)N[C@H](C(=O)N(C)[C@H](CCc1nc(C(=O)N[C@@H](Cc2ccccc2)C[C@H](C)C(=O)OC)cs1)C(C)C)[C@@H](C)CC
inactive: [1] 62.6% | [2] 84% | [3] 71.1% | [4] 56.9% | [5] 57.5% | [6] 22.2% | [7] 25.1% | [8] 58.8% | [9] 66.8% | [10] 22.3%

C[C@]12CCc3nc(Nc4ccccc4F)sc3C1=CC[C@@H]1[C@@H]2CC[C@]2(C)C(=O)CC[C@@H]12
inactive: [1] 77.7% | [2] 85.9% | [3] 86.5% | [4] 87.2% | [5] 60.3% | [6] 116% | [7] 79.1% | [8] 76.7% | [9] 38.5% | [10] 75.7%

CCN(CC)c1ccc2c(c1)OC(N)=C(C#N)C2c1cc(OC)c2c(c1)OCO2 (stereo not given)
inactive: [1] 17.8% | [2] 29% | [3] 47.1% | [4] 42% | [6] 38.2% | [8] 19.8% | [9] 15.5%
active: [5] 3.22% | [7] -41.7% | [10] -42.8%

NC(=O)c1c(Br)n(C2OC(CO)C(O)C2O)c2ncnc(N)c12 (stereo not given)
inactive: [2] 54.1% | [3] 21.7% | [4] 12% | [5] 11.8% | [8] 12.9% | [9] 25.9%
active: [1] 9.8% | [6] 3.71% | [7] -18.7% | [10] -12.9%

CCC(C)(C)[C@H](NC(=O)[C@H]1CCCCN1C)C(=O)N(C)[C@H](C[C@@H](OC(C)=O)c1nc(C(=O)N[C@@H](Cc2ccccc2)C[C@H](C)C(=O)O)cs1)C(C)C
inactive: [1] 29.8% | [3] 41.5% | [4] 15% | [6] 19.4% | [8] 13.1% | [9] 10.8%
active: [2] -44.7% | [5] 5.25% | [7] -32.1% | [10] -51.2%

O=C(N/N=C\c1ccc(N(CCCl)CCCl)cc1)c1cccc([N+](=O)[O-])c1
inactive: [1] 87.7% | [2] 46.6% | [3] 121% | [5] 69.1% | [6] 92.4% | [7] 107% | [8] 90.4% | [9] 96.7% | [10] 102%
active: [4] -2.12%

CC(=O)O[C@H]1C(=O)[C@@]2(C)[C@H]([C@H](OC(=O)c3ccccc3)[C@]3(O)C[C@H](OC(=O)[C@H](OC(=O)OC[C@@H]4COC(C)(C)O4)[C@@H](NC(=O)c4ccccc4)c4ccccc4)C(C)=C1C3(C)C)[C@]1(OC(C)=O)CO[C@@H]1C[C@@H]2O
active: [5] 3.59% | [7] 1.08% | [10] -28.4%
inactive: [1] 19.9% | [2] 60.4% | [3] 14.4% | [4] 19.3% | [6] 64.6% | [8] 11.9% | [9] 19.4%

Cc1cc(C)c(CBr)c(C)c1
inactive: [1] 100% | [2] 92.8% | [3] 92.4% | [4] 104% | [5] 109% | [6] 87.5% | [7] 90.2% | [8] 95.1% | [9] 99.2% | [10] 107%

C[C@@H]1CCC2[C@@H](C)[C@H](OC(=O)CCC(=O)NCCNC(=O)Cc3cc(=O)oc4cc(N(C)C)ccc34)O[C@@H]3O[C@]4(C)CC[C@@H]1C23OO4 (stereo not given in full)
active: [7] -4.8%
inactive: [1] 21.5% | [2] 65.3% | [3] 79.2% | [4] 82.8% | [5] 39.4% | [6] 29.3% | [8] 51.4% | [9] 36.7% | [10] 47.6%

COc1cc(/C=C\c2cc(OC)c(OC)c(OC)c2)cc(NS(=O)(=O)c2cccc(Cl)c2)c1OC
active: [5] 6.99% | [7] 9.96% | [9] 6.56% | [10] -68.2%
inactive: [1] 22.9% | [2] 51.8% | [3] 50% | [4] 63.2% | [6] 47% | [8] 21.4%

NC(CCl)CCl
active: [4] -100% | [10] -100%
inactive: [1] 104% | [2] 94.6% | [3] 102% | [5] 110% | [6] 109% | [7] 100% | [8] 102% | [9] 107%

COC(=O)[C@H](C[C@H](Cc1ccccc1)NC(=O)c1csc([C@@H](C[C@H](C(C)C)N(C)C(=O)[C@@H](NC(=O)[C@H]2CCCCN2C)C(C)C)OC(C)=O)n1)NC(=O)OCc1ccccc1
inactive: [1] 30.2% [8.5 µM] | [3] 44.7% [8.5 µM] | [4] 18.6% [8.5 µM] | [6] 28.2% [8.5 µM] | [8] 18.8% [8.5 µM] | [9] 15.2% [8.5 µM]
active: [2] -42.6% [8.5 µM] | [5] 5.67% [8.5 µM] | [7] -30.4% [8.5 µM] | [10] -53.3% [8.5 µM]

CC(=O)O[C@H](C[C@H](C(C)C)N(C)C(=O)[C@@H](NC(=O)[C@H]1CCCCN1C)C(C)C)c1nc(C(=O)NC2CCC(C(=O)O)CC2)cs1 (stereo not given in full)
active: [7] -6.59%
inactive: [1] 64.8% | [2] 90.6% | [3] 72.4% | [4] 47.1% | [5] 26.7% | [6] 38% | [8] 57.8% | [9] 46% | [10] 32.6%

COc1cc([C@@H]2c3cc4c(cc3[C@H](OC(C)=O)[C@H]3COC(=O)[C@H]23)OCO4)cc(OC)c1OC
active: [5] 9.09% | [7] -4.13% | [10] -27.9%
inactive: [1] 25% | [2] 76.4% | [3] 42.7% | [4] 37.8% | [6] 32.8% | [8] 19.5% | [9] 20.5%

C1CCC([PH+](C2CCCCC2)C2CCCCC2[PH+](C2CCCCC2)C2CCCCC2)CC1.O=C(C1[CH-]CCCC1)C1CCCC[N-]1.[Au] (stereo not given)
active: [1] -35% | [2] -60.1% | [3] -48% | [4] -9.03% | [5] -49.6% | [6] -36.8% | [7] -22.4% | [8] -39.9% | [9] -77.2% | [10] -45%

COc1ccc(N(CC(=O)NCCC[Te]c2ccccc2)C(=O)CCSC2=C(C)C(=O)c3ccccc3C2=O)cc1
active: [1] -49.3% | [2] -54.8% | [3] 2.85% | [4] -46.4% | [5] -73.5% | [6] -49.8% | [7] -41.2% | [8] -52.4% | [9] -22.1% | [10] -97.9%
